# Test results: the supplement of paper PMC10681739
# Key:
# [1] = target: T1, ETS1 (UniProt P14921); test: ETS1 binding intensity (PBM fluorescence), ETS1 alone (arbitrary fluorescence units); higher = stronger binding; conditions: ETS1 concentration 1 nM; RUNX1 concentration 0 nM
# T1 sequence: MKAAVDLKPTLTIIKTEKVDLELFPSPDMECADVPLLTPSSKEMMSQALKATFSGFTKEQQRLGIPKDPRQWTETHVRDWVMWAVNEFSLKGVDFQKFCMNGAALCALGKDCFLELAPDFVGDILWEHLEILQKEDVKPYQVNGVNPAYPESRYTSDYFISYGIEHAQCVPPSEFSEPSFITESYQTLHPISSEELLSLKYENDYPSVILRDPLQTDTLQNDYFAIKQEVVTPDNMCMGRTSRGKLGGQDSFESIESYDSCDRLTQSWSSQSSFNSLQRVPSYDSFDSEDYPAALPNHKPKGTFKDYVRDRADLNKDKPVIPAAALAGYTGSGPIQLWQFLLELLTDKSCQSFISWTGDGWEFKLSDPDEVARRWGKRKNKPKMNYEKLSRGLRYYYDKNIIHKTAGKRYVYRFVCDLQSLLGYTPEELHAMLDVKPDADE
# [2] = target: RUNX1 (UniProt Q01196); test: RUNX1 binding intensity (PBM fluorescence), RUNX1 alone (arbitrary fluorescence units); higher = stronger binding; conditions: RUNX1 concentration 2 nM; ETS1 concentration 0 nM
# Procedure: (§1)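 Cooperative gcPBM on 36-bp genomic probes with neighbouring ETS1 and RUNX1 sites. Recombinant human RUNX1 (2 nM) was incubated alone or with ETS1 (25 nM) and detected with anti-RUNX1 antibody plus Alexa488 secondary. Values are medians over 4 replicate spots; the RUNX1+ETS1 data were normalised to the RUNX1-only data. The probes sit in constant array flanks that are not printed.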
# [3] = target: T1, ETS1; test: ETS1 binding intensity (PBM fluorescence) in presence of RUNX1, normalised to ETS1-only experiment (arbitrary fluorescence units); higher = stronger binding; conditions: ETS1 concentration 1 nM; RUNX1 concentration 25 nM
# [4] = target: RUNX1 (UniProt Q01196); test: RUNX1 binding intensity (PBM fluorescence) in presence of ETS1, normalised to RUNX1-only experiment (arbitrary fluorescence units); higher = stronger binding; conditions: RUNX1 concentration 2 nM; ETS1 concentration 25 nM
# Procedure: as §1
# 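For RUNX1 binding intensity (PBM fluorescence) in presence of ETS1, normalised to RUNX1-only experiment in this document: Full-length recombinant human ETS1 or RUNX1 bound to double-stranded 36-bp genomic probes on microarrays, detected by protein-specific primary antibody and Alexa488 secondary, spot fluorescence as median of four replicate spots.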
# 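For RUNX1 binding intensity (PBM fluorescence), RUNX1 alone in this document: Full-length recombinant human RUNX1 bound to double-stranded 36-bp genomic probes on a high-density microarray, scored as Alexa488 fluorescence per spot via anti-RUNX1 antibody, median of four replicate spots.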
# Sequence of RUNX1 (Q01196 whole entry): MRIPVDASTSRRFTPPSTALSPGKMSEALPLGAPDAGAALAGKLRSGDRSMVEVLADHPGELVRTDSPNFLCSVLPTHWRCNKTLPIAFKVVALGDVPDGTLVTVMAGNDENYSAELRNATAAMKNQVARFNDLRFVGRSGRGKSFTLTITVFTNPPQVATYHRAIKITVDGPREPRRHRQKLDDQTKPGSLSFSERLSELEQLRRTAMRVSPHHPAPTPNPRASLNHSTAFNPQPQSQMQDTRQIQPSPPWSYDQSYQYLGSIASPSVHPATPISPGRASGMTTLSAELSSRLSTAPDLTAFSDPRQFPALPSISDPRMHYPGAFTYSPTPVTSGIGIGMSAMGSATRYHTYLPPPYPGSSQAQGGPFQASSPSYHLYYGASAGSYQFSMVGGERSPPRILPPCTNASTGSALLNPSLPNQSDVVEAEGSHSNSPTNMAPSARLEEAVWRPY
Sequence,ETS1 binding intensity [1],RUNX1 binding intensity [2],ETS1 binding intensity [3],RUNX1 binding intensity [4]
TTCAATCACAGGAAACAGACGTCACCCACAGACCTA,1090,794,2200,983
CGGGACCTGTTTCCTTGGGAACCACAAGATAAGACC,407,709,520,892
CGACTTCCGTCCCTGGGTGGGATCGAACCACCAACC,532,1100,540,2780
GGGCTATTGTTTCCTCCCCCATGTGACCACAGCCTC,418,994,776,1290
CCCCGCGGAACTCTGGCACAGTCAGCTGACCGCAGA,424,1600,2000,1440
AAATCACATACCCGGAAACCACATGCACAGAAGTGG,1480,1090,3060,2090
GGGCAGCAGCAGACCGGAAACCACAGCCGACTAAGA,10700,1160,29500,3330
GAGGCCGAAAGGAAGTTTGAGGTTAAGCACAAGATG,975,792,1900,1060
ATACCGGCGCATCCGGATTTTGAAGCCGCAGTGGAC,728,673,774,1200
CAGGCCTTTCCTGCTATCGTTTGTGGTTTGAGCAGT,429,1940,1120,3830
CTGCCTGGCACAGGATGTGGTCATTTGTGCTGAGGA,5880,730,17900,4420
AATCCACCGGAAACACTTAGACGCCGCAACCCCAGT,3660,895,5740,1590
ACAACTTCCTGTGGGATTTTTGGTGTCTGCGGCTCA,818,811,858,2810
TTACTGCCGGAACTTGGGACCTTTGTAACCACGTCT,524,768,586,875
GCCGCCTCTTCCTGTGTTGCAAACCACAGGTCCACC,1250,1570,2340,4540
TCTTTGAGAAGCGGATGTGGTAAACTTGCCTCTGTT,5970,801,36600,10000
AGGTACCAGGCCCGGAAACCACGGAAAGGGGAACTT,3050,862,5500,1100
CTAACCCTTCTCTTCCTGCAAAAACCACAACAAAGG,640,2250,1720,3580
GGCCGGCTTCCGGGGCGGGTGGAAAGGAGCCACAAG,501,750,498,1260
